PubChem BioAssay
A number with no mark means an inactive call. Activity calls are given as the source filed them.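 Rule for the calls, unless noted: active = mean inhibition above 46.5%, the solvent-only control mean plus 3 SD; inactive = the rest.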

Each molecule was assayed on transactivating tegument protein VP16 (Human herpesvirus 1) (assay: VP16 transactivation reporter inhibitors, counter-screen for SRC2 inhibitor project, cell-based, luminescence, single concentration (AID 652007; in the data active = inhibition above about 36%)). Conditions: cell-based VP16 transactivation luciferase reporter, at 8.9 µM, hits give high values.

| SMILES | inhibition |
| --- | --- |
| COC(=O)[C@H]1C[C@@]2(c3ccccc3)c3ccccc3N(S(=O)(=O)c3ccccc3)[C@H]2N1 | 6.95% |
| O=C(/C=C/c1cn(-c2ccccc2)nc1-c1cccnc1)c1ccco1 | 29.5% |
| O=C(Cc1coc2cc3c(cc12)CCC3)OCC(=O)N1CCCC1=O | 16.3% |
| COc1ccccc1-c1cc2nc(C)c(CCC(=O)NCc3ccco3)c(C)n2n1 | -5.98% |
| CCc1ccc(CCNC(=O)OCCCN2CCC3(CCC(c4ccccc4)CC3)C2=O)cc1 (stereo not given) | 5.9% |
| CC(C)CNC(=O)COC(=O)c1c2c(nc3ccccc13)CCC2 | 9.25% |
| COC(=O)c1ccc(/C=C2/SC(=S)N(CCCC(=O)Nc3ccc(O)cc3)C2=O)cc1 | 15.8% |
| Cc1ccc(C(=O)/C=C/Nc2ccccn2)cc1 | 31.1% |
| COc1ccc(-c2nnc(SCC(=O)Oc3ccc(C)cc3)o2)cc1 | -10% |
| NNC(=O)COc1ccc(-c2nccc(-c3ccc(F)cc3)n2)cc1 | -14.6% |
| CC/C=C\[C@H](O)[C@H](O)C1=C(C)C(=O)[C@]2(O1)C(=O)N[C@@](OC)(C(=O)c1ccccc1)C2O (stereo not given in full) | -28.1% |
| C[N+]1(CC2COC3(CCCCC3)O2)CCCC1 (stereo not given) | -9.45% |
| CCCCC(=O)Nc1ccc(C)c(S(=O)(=O)N2CCCCCC2)c1 | -13.7% |
| O=C(COC(=O)CCN1C(=O)/C(=C\C=C\c2ccccc2)SC1=S)Nc1ccc(Br)cc1 | 38.2% (active) |
| Cc1ccc(C(=O)OCC(=O)NC2CCCC(C)C2C)cc1S(=O)(=O)N1CCCCC1 (stereo not given) | -10.8% |
| Cc1c(CCC(=O)N[C@@H](CC(C)C)C(=O)O)c(=O)oc2cc3oc4c(c3cc12)CCCC4 | 37.5% (active) |
| CCN(CC)C(=O)C1CCCN(c2ncnc3c2cnn3-c2ccc(Cl)cc2)C1 (stereo not given) | -32.6% |
| CC(C)(C)c1ccc(OC(=O)Nc2ccc(O)c(C(=O)O)c2)cc1 | 7.15% |
| C=CC(=O)NN(C)c1ncc(C(F)(F)F)cc1Cl | 15.4% |
| O=[N+]([O-])c1ccc(-c2ccc(S(=O)(=O)NCCN3CCCC3)cc2)cc1 | 12.2% |

| SMILES | inhibition |
| --- | --- |
| CC(NC(=O)CCc1nnc(-c2ccc(-c3ccccc3)cc2)o1)c1nc2ccccc2[nH]1 (stereo not given) | 15.2% |
| CC(C)CCSc1nc(N)c(C#N)cc1C#N | -75.7% |
| CCOC(=O)c1c(NC(=O)C2=COCCO2)sc2c1CCN(C(=O)OC)C2 | 3.45% |
| CCC1CCCCN1S(=O)(=O)c1ccc(NC(=O)c2nc(S(C)(=O)=O)ncc2Cl)cc1 (stereo not given) | 96.7% (active) |
| O=c1[nH][nH]c(-c2ccccc2O)c1C(C[N+](=O)[O-])c1ccc(Br)cc1 (stereo not given) | 24.3% |
| CCCCCc1c(C)nc(N2CCc3ccccc32)[nH]c1=O | -17.3% |
| CN(c1ccccc1)S(=O)(=O)c1ccc(C(=O)NCc2ccccc2CN2CCCC2)cc1 | -19.8% |
| CCN(CC)S(=O)(=O)c1ccc(Cl)c(NC(=O)COc2ccc(OC)cc2[N+](=O)[O-])c1 | -24.3% |
| C=C1C(=O)[C@]23C[C@H]1CCC2[C@]1(C)CCC[C@@](C)(C(=O)O)C1C[C@@H]3O (stereo not given in full) | 4.96% |
| O=C(Nc1ccc2oc(=O)c(C(=O)O)cc2c1)Oc1ccccc1 | -3.08% |
| CN(Cc1cc(Cl)cc(Cl)c1)CC(C(=O)c1ccccc1)c1ccccc1 (stereo not given) | 25% |
| Cc1ccc(C)c(-c2nc3cc(N)ccc3o2)c1 | 36.8% (active) |
| COc1ccc(C(=O)NC(=C(Cl)Cl)S(=O)(=O)c2ccc(C)cc2)cc1 | 3.97% |
| OC[C@@H]1CN(Cc2ccc(-c3ccccc3)cc2)C[C@H](n2cnc3c(NCc4ccc(F)cc4)ncnc32)O1 | 20.8% |
| N/C(=N\OC(=O)c1ccc(Cl)cc1Cl)c1ccccn1 | -75.5% |
| CC(=O)CC[C@@H]1CC[C@]2(CCCN(S(C)(=O)=O)C2)O1 | -18.6% |
| Cc1ccc(S(=O)(=O)N2CCC(C(=O)Nc3ccc(S(=O)(=O)N4CCOCC4)cc3)CC2)cc1 | 8% |
| Cc1ccc(S(=O)(=O)c2nc(NCCN(C)C)sc2Cl)cc1 | -5.23% |
| COc1cc(C(O)c2nc(-c3ccncc3)cs2)ccc1F (stereo not given) | 4.64% |
| Cc1cc2c(cc1C)C(=O)NC(C)(C)C2 | 2.03% |

The molecules below were run against Nuclear receptor coactivator 2 (Homo sapiens) (UniProt Q15596) (assay: SRC2 coactivator transcriptional activity inhibitors, confirmation, cell-based, luminescence, HEK293, triplicate (AID 652008;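 note: 0% = DMSO-treated cells and 100% = Gossypol at 36 µM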)). Conditions: HEK293 GAL4-SRC2 luciferase reporter, at 8.9 µM, hits give high values.
Chain of Nuclear receptor coactivator 2 (Homo sapiens) (Q15596 whole entry, looked up, the tested form may be a part): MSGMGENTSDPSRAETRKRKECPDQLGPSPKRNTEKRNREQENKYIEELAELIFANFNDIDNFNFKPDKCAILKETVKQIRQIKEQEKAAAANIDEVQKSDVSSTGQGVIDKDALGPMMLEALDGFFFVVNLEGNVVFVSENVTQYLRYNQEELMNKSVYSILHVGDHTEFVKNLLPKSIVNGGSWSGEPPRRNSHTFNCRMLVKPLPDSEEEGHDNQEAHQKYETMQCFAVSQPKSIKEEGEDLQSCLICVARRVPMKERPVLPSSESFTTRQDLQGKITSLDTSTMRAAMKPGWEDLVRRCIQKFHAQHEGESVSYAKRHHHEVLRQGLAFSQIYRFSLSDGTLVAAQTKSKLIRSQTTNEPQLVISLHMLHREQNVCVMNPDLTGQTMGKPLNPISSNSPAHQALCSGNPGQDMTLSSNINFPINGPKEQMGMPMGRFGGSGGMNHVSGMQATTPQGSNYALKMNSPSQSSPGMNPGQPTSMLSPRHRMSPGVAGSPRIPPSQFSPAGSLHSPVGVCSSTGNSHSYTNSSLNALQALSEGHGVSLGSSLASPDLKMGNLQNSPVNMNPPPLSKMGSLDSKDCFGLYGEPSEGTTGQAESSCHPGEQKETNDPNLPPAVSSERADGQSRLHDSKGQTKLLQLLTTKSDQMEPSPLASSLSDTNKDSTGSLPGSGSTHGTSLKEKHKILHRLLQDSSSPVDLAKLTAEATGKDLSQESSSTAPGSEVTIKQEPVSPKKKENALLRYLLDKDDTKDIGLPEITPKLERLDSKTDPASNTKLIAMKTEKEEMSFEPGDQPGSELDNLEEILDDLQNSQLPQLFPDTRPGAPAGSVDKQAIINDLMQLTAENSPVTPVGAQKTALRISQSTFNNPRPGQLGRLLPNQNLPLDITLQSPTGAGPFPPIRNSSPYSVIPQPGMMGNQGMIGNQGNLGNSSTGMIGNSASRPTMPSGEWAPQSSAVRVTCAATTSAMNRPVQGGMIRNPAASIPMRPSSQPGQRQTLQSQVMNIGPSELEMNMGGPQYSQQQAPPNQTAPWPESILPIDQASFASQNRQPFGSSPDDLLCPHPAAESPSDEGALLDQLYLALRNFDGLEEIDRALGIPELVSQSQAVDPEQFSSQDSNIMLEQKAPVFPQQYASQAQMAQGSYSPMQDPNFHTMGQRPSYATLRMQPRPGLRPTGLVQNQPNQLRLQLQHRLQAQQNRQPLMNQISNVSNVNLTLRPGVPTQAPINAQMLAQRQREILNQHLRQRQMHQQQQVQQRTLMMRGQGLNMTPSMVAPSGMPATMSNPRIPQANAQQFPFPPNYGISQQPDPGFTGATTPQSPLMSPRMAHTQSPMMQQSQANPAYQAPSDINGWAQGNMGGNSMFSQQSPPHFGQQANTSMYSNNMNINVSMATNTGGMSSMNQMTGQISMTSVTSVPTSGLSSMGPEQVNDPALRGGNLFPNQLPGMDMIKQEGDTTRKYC

| SMILES | inhibition |
| --- | --- |
| COC(=O)[C@H]1C[C@@]2(c3ccccc3)c3ccccc3N(S(=O)(=O)c3ccccc3)[C@H]2N1 | 18.3% |
| O=C(/C=C/c1cn(-c2ccccc2)nc1-c1cccnc1)c1ccco1 | 39.6% |
| O=C(Cc1coc2cc3c(cc12)CCC3)OCC(=O)N1CCCC1=O | 38.7% |
| COc1ccccc1-c1cc2nc(C)c(CCC(=O)NCc3ccco3)c(C)n2n1 | 17.5% |
| CCc1ccc(CCNC(=O)OCCCN2CCC3(CCC(c4ccccc4)CC3)C2=O)cc1 (stereo not given) | 33.8% |
| CC(C)CNC(=O)COC(=O)c1c2c(nc3ccccc13)CCC2 | 11.4% |
| COC(=O)c1ccc(/C=C2/SC(=S)N(CCCC(=O)Nc3ccc(O)cc3)C2=O)cc1 | 7.74% |
| Cc1ccc(C(=O)/C=C/Nc2ccccn2)cc1 | 77% (active) |
| COc1ccc(-c2nnc(SCC(=O)Oc3ccc(C)cc3)o2)cc1 | -4.18% |
| NNC(=O)COc1ccc(-c2nccc(-c3ccc(F)cc3)n2)cc1 | 32.3% |
| CC/C=C\[C@H](O)[C@H](O)C1=C(C)C(=O)[C@]2(O1)C(=O)N[C@@](OC)(C(=O)c1ccccc1)C2O (stereo not given in full) | -3.87% |
| C[N+]1(CC2COC3(CCCCC3)O2)CCCC1 (stereo not given) | -21.5% |
| CCCCC(=O)Nc1ccc(C)c(S(=O)(=O)N2CCCCCC2)c1 | 18.4% |
| O=C(COC(=O)CCN1C(=O)/C(=C\C=C\c2ccccc2)SC1=S)Nc1ccc(Br)cc1 | 74.3% (active) |
| Cc1ccc(C(=O)OCC(=O)NC2CCCC(C)C2C)cc1S(=O)(=O)N1CCCCC1 (stereo not given) | 9.97% |
| Cc1c(CCC(=O)N[C@@H](CC(C)C)C(=O)O)c(=O)oc2cc3oc4c(c3cc12)CCCC4 | 69.8% (active) |
| CCN(CC)C(=O)C1CCCN(c2ncnc3c2cnn3-c2ccc(Cl)cc2)C1 (stereo not given) | 58.8% (active) |
| CC(C)(C)c1ccc(OC(=O)Nc2ccc(O)c(C(=O)O)c2)cc1 | 30.5% |
| C=CC(=O)NN(C)c1ncc(C(F)(F)F)cc1Cl | 7.42% |
| O=[N+]([O-])c1ccc(-c2ccc(S(=O)(=O)NCCN3CCCC3)cc2)cc1 | 17.4% |

| SMILES | inhibition |
| --- | --- |
| CC(NC(=O)CCc1nnc(-c2ccc(-c3ccccc3)cc2)o1)c1nc2ccccc2[nH]1 (stereo not given) | 55.9% (active) |
| CC(C)CCSc1nc(N)c(C#N)cc1C#N | 17.8% |
| CCOC(=O)c1c(NC(=O)C2=COCCO2)sc2c1CCN(C(=O)OC)C2 | 8.72% |
| CCC1CCCCN1S(=O)(=O)c1ccc(NC(=O)c2nc(S(C)(=O)=O)ncc2Cl)cc1 (stereo not given) | 72.7% (active) |
| O=c1[nH][nH]c(-c2ccccc2O)c1C(C[N+](=O)[O-])c1ccc(Br)cc1 (stereo not given) | -0.61% |
| CCCCCc1c(C)nc(N2CCc3ccccc32)[nH]c1=O | 14.9% |
| CN(c1ccccc1)S(=O)(=O)c1ccc(C(=O)NCc2ccccc2CN2CCCC2)cc1 | -25.8% |
| CCN(CC)S(=O)(=O)c1ccc(Cl)c(NC(=O)COc2ccc(OC)cc2[N+](=O)[O-])c1 | -28.8% |
| C=C1C(=O)[C@]23C[C@H]1CCC2[C@]1(C)CCC[C@@](C)(C(=O)O)C1C[C@@H]3O (stereo not given in full) | 6.02% |
| O=C(Nc1ccc2oc(=O)c(C(=O)O)cc2c1)Oc1ccccc1 | 9.66% |
| CN(Cc1cc(Cl)cc(Cl)c1)CC(C(=O)c1ccccc1)c1ccccc1 (stereo not given) | 47.9% (active) |
| Cc1ccc(C)c(-c2nc3cc(N)ccc3o2)c1 | 55% (active) |
| COc1ccc(C(=O)NC(=C(Cl)Cl)S(=O)(=O)c2ccc(C)cc2)cc1 | 36.6% |
| OC[C@@H]1CN(Cc2ccc(-c3ccccc3)cc2)C[C@H](n2cnc3c(NCc4ccc(F)cc4)ncnc32)O1 | 22.9% |
| N/C(=N\OC(=O)c1ccc(Cl)cc1Cl)c1ccccn1 | -25.1% |
| CC(=O)CC[C@@H]1CC[C@]2(CCCN(S(C)(=O)=O)C2)O1 | -4.54% |
| Cc1ccc(S(=O)(=O)N2CCC(C(=O)Nc3ccc(S(=O)(=O)N4CCOCC4)cc3)CC2)cc1 | 30.2% |
| Cc1ccc(S(=O)(=O)c2nc(NCCN(C)C)sc2Cl)cc1 | 28.4% |
| COc1cc(C(O)c2nc(-c3ccncc3)cs2)ccc1F (stereo not given) | 20.8% |
| Cc1cc2c(cc1C)C(=O)NC(C)(C)C2 | 28.2% |
